# Inconclusive results are not listed. The source made the active and inactive calls. Rule for the calls: active = hit-call score of the fitted dose curve at least 0.9, where 1 is the maximum; inconclusive = response in the unintended direction; inactive = score below 0.9.
# Experiments:
# [1] = VALA_MIGHUV2_Bcatenin: VALA Sciences human Umbilical Vein Endothelial Cell Migration (MIGHUV) Assay, Nuclear Translocation of beta-Catenin after Recovery (AID 2284315)
# In short: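 Nuclear beta-catenin imaged by immunofluorescence with Hoechst counterstain in fixed HUVEC, 24 h after scratch wounding and chemical addition. Six-point concentration-response in triplicate; activity scored as signal increase over 0.1% DMSO vehicle.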
# [2] = CCTE_Mundy_HCI_iCellGluta_NOG_NeuriteLength: CCTE's Neurite Outgrowth Assay in iCellGluta cells for Neurite Length, Mundy Lab (AID 2284318)
# In short: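 Automated high-content imaging of betaIII-tubulin (Alexa Fluor-488) and Hoechst-stained cells gave neurite length, normalized to the DMSO baseline.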
# [3] = VALA_MIGHUV1_ScratchOnly_CellCount: Viability Assessment in the VALA Sciences human Umbilical Vein Endothelial Cell Migration (MIGHUV) Assay, Scratch Wound Inhibited Recovery (AID 2284327)
# In short: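 Hoechst-stained nuclei in the scratch wound were counted by high-content imaging after a 24 h recovery period. Scratched HUVEC monolayers received 6-point concentration series, triplicate, in 0.1% DMSO, fit against DMSO.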
smiles,measurement,setting,value
O=C1OC(c2ccc(O)cc2)(c2ccc(O)cc2)c2ccccc21,outcome,[1],inactive
Nc1nc(Cl)nc2c1ncn2[C@H]1C[C@H](O)[C@@H](CO)O1,outcome,[1],inactive
OCC(O)CO,outcome,[2],inactive
CC(=O)CC(c1ccccc1)c1c(O)c2ccccc2oc1=O (stereo not given),outcome,[2],inactive
COC(=O)[C@H]1[C@H]2C[C@@H]3c4[nH]c5cc(OC)ccc5c4CCN3C[C@H]2C[C@@H](OC(=O)c2cc(OC)c(OC)c(OC)c2)[C@@H]1OC,outcome,[3],inactive

# Reference: PubChem BioAssay (EPA / NIEHS)
